Laboratory results taken from PubChem BioAssay (NCI).
This is part of a sample that, as a whole, favours compounds with a hit. Of some 79,000 tested, about 15% had one in any assay. A number with no mark means an inactive call. The source made the active and inactive calls. Cut-off read from the data, not from the text of the source: active = growth inhibition above about 70%; inactive = the rest. Where a SMILES comes first, the peptide text is derived from it. [ ]: non-standard residue; d: D form. ξ: configuration not given here. ξPhe(4-N(CH2CH2Cl)2) = NC(Cc1ccc(N(CCCl)CCCl)cc1)C(=O)O; Aad = N[CH](CCCC(=O)O)C(=O)O

Columns and labels:
[1] = NCI Yeast Anticancer Drug Screen. Data for the rad50 strain (AID 155);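 note: 0% = growth of vehicle-only cultures of the same strain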; settings: S. cerevisiae rad50 strain growth inhibition; at 50.0 µM; active compounds read high
Method in brief: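 Cells are treated with compound, grown, and their growth is then scored against vehicle-only cultures of the same repair-deficient yeast strain.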

[2] = NCI Yeast Anticancer Drug Screen. Data for the mec2-1 strain (AID 157); settings: S. cerevisiae mec2-1 strain, at 50.0 µM, active compounds read high
Method in brief: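 Vehicle-treated cultures served as reference for growth inhibition of compound-exposed mec2-1 yeast.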

[3] = NCI Yeast Anticancer Drug Screen. Data for the sgs1 mgt1 strain (AID 161);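 note: 0% = growth of cultures given vehicle only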; settings: S. cerevisiae sgs1 mgt1 strain, at 50.0 µM, active compounds read high
Method in brief: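 Genetically altered yeast, compound exposure, growth inhibition relative to vehicle.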

[4] = NCI Yeast Anticancer Drug Screen. Data for the cln2 rad14 strain (AID 165);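 note: 0% = growth equal to vehicle treated cultures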; settings: S. cerevisiae cln2 rad14 strain, at 50.0 µM, active compounds read high
Method in brief: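 Each compound was tested on cln2 rad14 yeast. Inhibition of growth was calculated against vehicle-exposed controls.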

[5] = NCI Yeast Anticancer Drug Screen. Data for the bub3 strain (AID 167); settings: S. cerevisiae bub3 mutant strain, at 50.0 µM, active compounds read high
Method in brief: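 Part of a panel of yeast mutants defective in DNA damage repair or cell cycle regulation. Each strain is grown with compound, and inhibition is calculated relative to solvent-treated cultures.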

[6] = NCI Yeast Anticancer Drug Screen. Data for the mlh1 rad18 strain (AID 175); settings: S. cerevisiae mlh1 rad18 strain growth inhibition; at 50.0 µM; active compounds read high
Method in brief: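 Vehicle-treated cultures served as the reference for growth inhibition in a yeast strain carrying DNA damage repair alterations exposed to each compound.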

Structure (SMILES) | growth inhibition [1] | growth inhibition [2] | growth inhibition [3] | growth inhibition [4] | growth inhibition [5] | growth inhibition [6]
CCCCC1(CCSC(=S)OCC)C(=O)NC(=O)NC1=O | 12.6% | -12.1% | 1.55% | -36.4% | -2.7% | -11.8%
NC1CC(O)C(O)CC1c1ccc2c(c1)OCO2 (stereo unspecified) | -26.5% | -4.45% | -15.9% | -13.9% | 6.9% | -17.2%
Nc1nnnn1CCO | -4.7% | -13% | -17% | 6.4% | -13.1% | -13.1%
C=C(C)[C@H]1Cc2c(ccc3c2O[C@@H]2COc4cc(OC)c(OC)cc4[C@@H]2C3=O)O1 | 43.5% | 19.2% | 43.4% | 27.8% | 49.1% | 52.8%
COc1cc(O)c2c(O)c3c(=O)cc(C)oc3cc2c1 | -9.75% | -6.2% | 20.6% | 12.6% | -1.95% | -5.35%
CCCN(CCC)CCc1ccc(OC2=CCN(C)CC2)cc1 | -22.6% | -22.1% | 8.85% | 16.6% | -15.8% | -55%
N#CC1OC1c1cccnc1 (stereo unspecified) | 3.9% | -1.45% | -4.45% | 20.6% | 29.3% | -16.1%
CCN(CC)C(=S)Cl | -35.4% | -29.4% | -0.5% | -2.15% | 19.1% | -24.5%
COC(=O)c1ccccc1NC(C)=O | -13.8% | -9.25% | -8.95% | -38.4% | -8.5% | 2.15%
C=CCCCCCCCCC(=O)Nc1ccc(Cl)cc1C(=O)c1ccccc1 | -2.3% | 0% | 4.3% | 28.2% | -7.95% | 13.8%
COC(=O)c1c(C(=O)OC)c1=[N+]=[N-] | 5.2% | -5.35% | -0.95% | -10.8% | -0.15% | 6%
NC1Cc2cc(O)ccc2C1=O (stereo unspecified) | -5.95% | 22.2% | -3.35% | 20.2% | 22.8% | 0.7%
C1CCC2[N-]CCCC2C1.C1CCC2[N-]CCCC2C1.[Cl][Pt+2][Cl] (stereo unspecified) | 42.2% | 36% | 55.2% | 22.9% | 59.4% | 64.6%
CCN1CC2CCC1C2 (stereo unspecified) | 5.2% | -3.05% | -14.5% | 5.5% | 3.7% | 4.35%
NC(=O)C(N)C(F)c1ccccc1 (stereo unspecified) | -11.4% | 2.85% | -16.4% | -13.6% | -11.7% | 16.8%
CN1CCCC(O)(C(=O)c2ccccc2)C1 (stereo unspecified) | 4.15% | -15.2% | 0.7% | -16% | -9.35% | 12.9%
O=C(O)c1cccc(Cl)c1 | 31.6% | 6% | 19.1% | 10.9% | 25.9% | 8.2%
CC1OC(=O)C(C(C)C)NC(=O)C(C(C)C)OC(=O)C(C(C)C)NC(=O)C(C)OC(=O)C(C(C)C)NC(=O)C(C(C)C)OC(=O)C(C(C)C)NC(=O)C(C)OC(=O)C(C(C)C)NC(=O)C(C(C)C)OC(=O)C(C(C)C)NC1=O (stereo unspecified) | 31.9% | 38.8% | 45.9% | 25.1% | 16.8% | 42.5%
O=C(CCC1C(=O)NC(=S)NC1=O)c1ccc2ccccc2c1 | 14.7% | 17.8% | -12.2% | 5.3% | -7.95% | -8.15%
CC/C=C/C1(C)C(=O)NC(=S)NC1=O | 5.15% | 3.1% | -7.3% | 1.7% | 11.4% | -2.95%
CCC(Br)C(=O)OCCCl (stereo unspecified) | 12% | 13.7% | 7.7% | -4.75% | 15.5% | 3.6%

Structure (SMILES) | growth inhibition [1] | growth inhibition [2] | growth inhibition [3] | growth inhibition [4] | growth inhibition [5] | growth inhibition [6]
CN(CCC#N)c1ccc(C=C(C#N)C#N)cc1 | 7.25% | 11.3% | 7.65% | 8.05% | 24.7% | 5.65%
CC(=O)C(Sc1ccccc1[N+](=O)[O-])C(C)=O.[Co] | 33.2% | 9.5% | 4.75% | -1.3% | 6.45% | 15.8%
Cc1ccc2nc(CCl)[nH]c2c1 | 31.6% | -5.65% | 34% | 18.4% | -18.1% | 58.7%
COC(=O)CN(CCCl)P1(=O)OCCCN1CCCl (stereo unspecified) | -17.4% | -1.1% | -5.5% | 0.2% | 10.3% | -4.8%
O=S(c1ccc(Cl)cc1)c1ccc(Cl)cc1 | 1.55% | 17.9% | 33.5% | -66.2% | 13.6% | 19.1%
[CH3][Sn]([CH3])([Br])[CH2]CCCBr | 98.9% (active) | 99.5% (active) | 99.4% (active) | 98.7% (active) | 99.1% (active) | 99.3% (active)
CC(=O)Nc1cc([As]=O)ccc1O (stereo unspecified) | 29.2% | 25.2% | 31.8% | 10.6% | 50.8% | 32.6%
C[CH2][Pb]([CH2]C)([CH2]C)[N]1C(=O)c2c(Cl)c(Cl)c(Cl)c(Cl)c2C1=O | 67.7% | 34.5% | 93.1% (active) | 25.4% | 33.8% | 78.3% (active)
O=NN1CCCCCC1C(=O)O (stereo unspecified) | -22.1% | 1% | -20.9% | -24.7% | 2.7% | -0.25%
CCOC(=O)C(Cc1ccc(N(CCCl)CCCl)cc1)NC(=O)C(CCC(=O)O)NC(=O)C(Cc1ccc(O)cc1)NC(=O)C(CCCC(=O)O)NC(=O)C(N)Cc1ccc(O)cc1 (stereo unspecified) (H-Y[Aad]YE[ξPhe(4-N(CH2CH2Cl)2)]-OEt; configuration not given here) | 7.7% | 13.9% | -6.5% | 14.8% | 8.05% | 30.3%
O=P(Oc1ccccc1)(N1CCCC1)N1CCCC1 | 27.9% | 18.4% | 11.9% | 18.1% | 36.5% | 8.15%
N#Cc1ccc(C(Cl)(Cl)Cl)cc1 | 1.5% | -17.6% | -5.8% | -25.4% | -3.15% | -5.65%
CCCCOP(=O)(Nc1ccc(Cl)cc1)OCCCC | 99.3% (active) | 99.7% (active) | 99.5% (active) | 99.2% (active) | 99.4% (active) | 99.5% (active)
O=C(NC1CCCCC1)C(Cl)(Cl)Cl | -3.1% | -18.3% | -1.85% | -52% | -4.75% | -5.2%
CNCC(C)c1ccccc1OC (stereo unspecified) | -9.6% | -6.7% | 2% | 26.4% | 13.3% | -5.9%
CN(C)c1cccc(NC2=NCCO2)c1 | -21.3% | -24.5% | -27.7% | 7.35% | -20.4% | -14.6%
OCCSCSCCO | -5.8% | -8.8% | 5.8% | 10.2% | -2.8% | 0.8%
Cc1cc(NC(=O)CCc2ccc(N)cc2)ccc1S(=O)(=O)F | 89.5% (active) | 94.9% (active) | 96.5% (active) | 81.8% (active) | 95% (active) | 95.2% (active)
Cc1cc(C)[c]([Hg][Cl])c(C)c1 | 98.5% (active) | 98.7% (active) | 98.7% (active) | 96.2% (active) | 98.7% (active) | 97.8% (active)
CCCCCC(=O)C[n+]1ccccc1 (tested in a mixture with another compound) | -11.7% | -1.4% | -20% | -36% | 24.4% | -9.15%
